{
  "source": "PubChem BioAssay (EPA / NIEHS)",
  "note": "Inconclusive results are not listed. The source made the active and inactive calls. Rule for the calls, unless noted: active = hit-call score of the fitted dose curve at least 0.9, where 1 is the maximum; inconclusive = response in the unintended direction; inactive = score below 0.9.",
  "data": [
    {"molecular_target": "human Dopamine Transporter (DAT), SLC6A3 (gene 6531) (UniProt Q01959)", "sequence (Q01959 whole entry, looked up)": "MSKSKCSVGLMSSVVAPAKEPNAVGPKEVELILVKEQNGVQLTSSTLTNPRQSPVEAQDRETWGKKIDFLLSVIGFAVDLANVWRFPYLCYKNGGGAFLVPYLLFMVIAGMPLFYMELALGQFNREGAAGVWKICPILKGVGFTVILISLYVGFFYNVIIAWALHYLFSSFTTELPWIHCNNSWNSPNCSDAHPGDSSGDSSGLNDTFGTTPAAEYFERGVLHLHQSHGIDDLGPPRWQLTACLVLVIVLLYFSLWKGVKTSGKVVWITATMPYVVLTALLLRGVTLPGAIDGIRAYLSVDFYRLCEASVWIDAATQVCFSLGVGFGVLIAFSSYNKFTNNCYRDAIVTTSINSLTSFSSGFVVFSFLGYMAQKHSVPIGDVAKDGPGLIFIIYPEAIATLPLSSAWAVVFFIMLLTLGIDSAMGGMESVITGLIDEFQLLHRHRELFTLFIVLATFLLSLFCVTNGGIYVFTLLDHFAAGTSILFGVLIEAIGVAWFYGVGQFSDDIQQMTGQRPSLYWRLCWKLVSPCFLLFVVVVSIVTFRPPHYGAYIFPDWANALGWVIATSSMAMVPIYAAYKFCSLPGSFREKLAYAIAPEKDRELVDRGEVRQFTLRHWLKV", "test": "NVS_TR_hDAT: NovaScreen (NVS) Transporter Assay for human Dopamine Transporter (DAT) (AID 2283374);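 note: activity means loss of bound radioligand signal relative to DMSO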", "method_in_brief": "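Extracted human SLC6A3 protein incubated 1 h with radioligand and test chemical; bound fraction separated on filters and counted. Single 25 uM duplicate screen preceded concentration-response follow-up; positive and negative controls on every plate.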", "values": [
      {"compound": "C[C@]12CC[C@H]3C(=CCc4cc(O)ccc43)[C@@H]1CCC2=O", "AC50": "4.59 µM (active)"},
      {"compound": "CCN(CC)c1ccc(N=Nc2ccccc2)cc1", "outcome": "inactive"},
      {"compound": "Cc1cc(O)c(C(C)(C)C)cc1C(C)(C)C", "AC50": "23.7 µM (active)"},
      {"compound": "O=C(c1ccccc1)c1ccc(Cl)cc1", "AC50": "20.2 µM (active)"},
      {"compound": "CC(=O)CCC(C)C", "outcome": "inactive"},
      {"compound": "CCn1c2ccccc2c2ccccc21", "outcome": "inactive"},
      {"compound": "CSc1ccc(O)cc1C", "AC50": "33.9 µM (active)"},
      {"compound": "O=C1C=CC(=O)N1c1ccc(Cc2ccc(N3C(=O)C=CC3=O)cc2)cc1", "outcome": "inactive"},
      {"compound": "c1ccc(C[P+](c2ccccc2)(c2ccccc2)c2ccccc2)cc1", "AC50": "16.7 µM (active)"}
    ]},
    {"molecular_target": "rat Serotonin Transporter (SERT), Slc6a4 (gene 25553) (UniProt P31652)", "sequence (P31652 whole entry, looked up)": "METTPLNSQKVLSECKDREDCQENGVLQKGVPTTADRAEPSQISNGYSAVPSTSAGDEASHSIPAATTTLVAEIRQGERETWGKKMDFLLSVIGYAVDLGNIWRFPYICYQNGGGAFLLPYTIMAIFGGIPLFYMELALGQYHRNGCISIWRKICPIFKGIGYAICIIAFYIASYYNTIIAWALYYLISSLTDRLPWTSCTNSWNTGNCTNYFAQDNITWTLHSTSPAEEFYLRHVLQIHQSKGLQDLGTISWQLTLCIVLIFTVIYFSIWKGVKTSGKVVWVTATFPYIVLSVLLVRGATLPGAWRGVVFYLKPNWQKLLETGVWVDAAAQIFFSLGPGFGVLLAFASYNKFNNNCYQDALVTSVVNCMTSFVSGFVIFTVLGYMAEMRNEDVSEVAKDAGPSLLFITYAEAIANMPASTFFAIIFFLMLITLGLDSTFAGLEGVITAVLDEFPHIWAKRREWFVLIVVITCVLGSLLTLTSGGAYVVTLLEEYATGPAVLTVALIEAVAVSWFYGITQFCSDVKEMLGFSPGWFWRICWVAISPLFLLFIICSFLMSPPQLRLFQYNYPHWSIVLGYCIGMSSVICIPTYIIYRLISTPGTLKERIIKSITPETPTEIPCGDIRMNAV", "test": "NVS_TR_rSERT: NovaScreen (NVS) Transporter Assay for rat Serotonin Transporter (SERT) (AID 2283375)", "experimental": "(§1) NVS_TR_rSERT is a biochemical, single-readout assay that uses extracted gene-proteins from Rat forebrain membranes in a tissue-based cell-free assay. Measurements were taken 1 hour after chemical dosing in a 96-well plate.NVS_TR_rSERT is one of one assay component(s) measured or calculated from the NVS_TR_rSERT assay. It is designed to make measurements of radioligand binding, a form of binding reporter, as detected with scintillation counting signals by Filter-based radiodetection technology.Data from the assay component NVS_TR_rSERT was analyzed into 1 assay endpoint. This assay endpoint, NVS_TR_rSERT, was analyzed in the positive analysis fitting direction relative to DMSO as the negative control and baseline of activity. Using a type of binding reporter, loss-of-signal activity can be used to understand changes in the binding as they relate to the gene Slc6a4. Furthermore, this assay endpoint can be referred to as a primary readout, because the performed assay has only produced 1 assay endpoint. To generalize the intended target to other relatable targets, this assay endpoint is annotated to the transporter intended target family, where the subfamily is neurotransmitter transporter.\n(§2) Binding assays used specific radioligands (tritiated, iodinated) with non-radioactive competitive displacement ligands in agonist or antagonist protocols (as indicated) and various reference compounds and inhibitors to titrate specific binding to receptors and transporters. Most enzyme assays (CYPs, kinases, phosphatases, proteases, HDACs) used recombinant protein and specific substrates (fluorescence mostly, some colorimetric and radioactive) and inhibitors, followed by a biochemical separation of substrate and product. All assays for the biochemical HTS were initially run in duplicate at a single concentration (10 uM for CYP450 assays and 25 uM for all others). […] Each assay was run with positive and negative controls, and concurrent controls on every plate. The follow-up (secondary) screen tested active chemical-pairs in concentration series, as well as a few additional assays not tested in the primary screen, some selected negative inactives, and several cases re-run in the concentration series for confirmatory purposes.", "values": [
      {"compound": "C[C@]12CC[C@H]3C(=CCc4cc(O)ccc43)[C@@H]1CCC2=O", "AC50": "15.6 µM (active)"},
      {"compound": "CCN(CC)c1ccc(N=Nc2ccccc2)cc1", "AC50": "3.36 µM (active)"},
      {"compound": "CCN(CC)c1ccc2c(c1)Oc1cc(N(CC)CC)ccc1C21OC(=O)c2ccccc21", "AC50": "8.16 µM (active)"},
      {"compound": "CCN(CC)c1ccc(C=O)cc1", "AC50": "15.8 µM (active)"},
      {"compound": "CSc1ccc(O)cc1C", "outcome": "inactive"},
      {"compound": "c1ccc(C[P+](c2ccccc2)(c2ccccc2)c2ccccc2)cc1", "AC50": "3.33 µM (active)"}
    ]},
    {"molecular_target": "human Norepinephrine Transporter (NET), SLC6A2 (gene 6530) (UniProt P23975)", "sequence (P23975 whole entry, looked up)": "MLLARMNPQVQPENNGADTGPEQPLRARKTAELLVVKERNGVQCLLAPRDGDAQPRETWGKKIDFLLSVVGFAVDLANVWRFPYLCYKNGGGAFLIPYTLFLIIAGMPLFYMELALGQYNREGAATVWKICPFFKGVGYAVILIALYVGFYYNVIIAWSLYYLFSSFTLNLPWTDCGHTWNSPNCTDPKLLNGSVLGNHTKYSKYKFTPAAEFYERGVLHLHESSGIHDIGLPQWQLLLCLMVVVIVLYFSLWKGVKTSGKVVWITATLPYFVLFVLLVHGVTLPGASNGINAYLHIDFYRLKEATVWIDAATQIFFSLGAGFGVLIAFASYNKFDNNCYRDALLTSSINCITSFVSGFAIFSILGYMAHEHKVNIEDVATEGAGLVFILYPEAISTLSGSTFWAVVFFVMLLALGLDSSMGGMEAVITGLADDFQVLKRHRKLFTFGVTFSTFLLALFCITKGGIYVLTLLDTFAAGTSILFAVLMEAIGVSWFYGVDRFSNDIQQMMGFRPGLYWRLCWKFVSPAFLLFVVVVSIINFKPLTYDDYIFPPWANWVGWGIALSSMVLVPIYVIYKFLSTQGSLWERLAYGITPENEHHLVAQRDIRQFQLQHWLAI", "test": "NVS_TR_hNET: NovaScreen (NVS) Transporter Assay for human Norepinephrine Transporter (NET) (AID 2283377);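 note: cell-free membrane protein extracted from CHO cells expressing human NET; displacement of radioligand from human NET seen as loss of scintillation signal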", "experimental": "as §1, with “NVS_TR_hNET” for “NVS_TR_rSERT”, “CHO” for “Rat forebrain membranes”, “a” for “a tissue-based”, “plate.NVS_TR_hNET” for “plate.NVS_TR_rSERT”, “NVS_TR_hNET,” for “NVS_TR_rSERT,”, “SLC6A2.” for “Slc6a4.”\nas §2, with “The follow-up (secondary) screen tested active chemical-pairs in concentration series, as well as a few additional assays not tested in the primary screen, some selected negative inactives, and several cases re-run in the concentration series for confirmatory purposes.” left out", "values": [
      {"compound": "Cc1cc(O)c(C(C)(C)C)cc1C(C)(C)C", "AC50": "16.5 µM (active)"},
      {"compound": "CCN(CC)c1ccc(C=O)c(O)c1", "AC50": "25 µM (active)"},
      {"compound": "CSc1ccc(O)cc1C", "AC50": "36.4 µM (active)"}
    ]},
    {"molecular_target": "mouse Estrogen Receptor alpha (Era), Esr1 (gene 13982) (UniProt P19785)", "sequence (P19785 whole entry, looked up)": "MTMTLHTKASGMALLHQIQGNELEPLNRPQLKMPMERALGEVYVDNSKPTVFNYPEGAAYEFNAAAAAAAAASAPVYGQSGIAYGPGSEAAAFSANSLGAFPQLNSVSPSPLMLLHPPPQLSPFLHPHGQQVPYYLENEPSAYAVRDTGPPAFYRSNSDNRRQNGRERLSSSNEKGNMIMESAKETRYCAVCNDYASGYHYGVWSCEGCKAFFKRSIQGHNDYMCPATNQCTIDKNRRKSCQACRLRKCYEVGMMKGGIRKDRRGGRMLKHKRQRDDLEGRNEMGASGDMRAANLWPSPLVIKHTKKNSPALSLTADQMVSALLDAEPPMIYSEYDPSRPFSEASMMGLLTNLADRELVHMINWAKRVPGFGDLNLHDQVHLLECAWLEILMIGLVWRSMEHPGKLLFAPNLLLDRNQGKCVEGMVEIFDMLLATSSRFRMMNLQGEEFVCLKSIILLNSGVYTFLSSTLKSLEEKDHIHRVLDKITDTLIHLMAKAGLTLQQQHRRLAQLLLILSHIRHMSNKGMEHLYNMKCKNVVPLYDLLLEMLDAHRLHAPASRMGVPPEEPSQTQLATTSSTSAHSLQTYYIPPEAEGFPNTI", "test": "NVS_NR_mERa: NovaScreen (NVS) Nuclear Receptor Binding Assay for mouse Estrogen Receptor alpha (Era) (AID 2283378);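 note: hit means loss of bound radioligand signal relative to DMSO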", "method_in_brief": "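Cell-free radioligand competitive displacement binding, read by filter-based scintillation counting 18 h after dosing. Primary screen run in duplicate at 25 uM, actives retested in concentration series; loss of signal versus DMSO.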", "values": [
      {"compound": "Cc1ccc(O)c(-n2nc3ccccc3n2)c1", "AC50": "6.65 µM (active)"},
      {"compound": "COCCOCCC[Si](C)(O[Si](C)(C)C)O[Si](C)(C)C", "outcome": "inactive"},
      {"compound": "CCCCCCCCn1sc(Cl)c(Cl)c1=O", "AC50": "25 µM (active)"},
      {"compound": "O=C1C=CC(=O)N1c1ccccc1", "outcome": "inactive"},
      {"compound": "CCCCCCCCCc1ccc(OCCO)cc1", "outcome": "inactive"},
      {"compound": "CCC(Cc1c(I)cc(I)c(N)c1I)C(=O)O", "note": "(centres undefined)", "outcome": "inactive"},
      {"compound": "O=C(c1ccccc1)c1ccc(O)cc1O", "AC50": "1.22 µM (active)"},
      {"compound": "CCCCCCCC/C=C\\CCCCCCCC(=O)N(C)CC(=O)O", "outcome": "inactive"},
      {"compound": "CCCCCCCCCCCCC[N+](C)(C)Cc1ccccc1", "AC50": "8.86 µM (active)"},
      {"compound": "CCCCCCCCCCCCCC[P+](CCCC)(CCCC)CCCC", "outcome": "inactive"},
      {"compound": "CCN=c1cc2oc3cc(NCC)c(C)cc3c(-c3ccccc3C(=O)OCC)c-2cc1C", "AC50": "25 µM (active)"},
      {"compound": "CC(C)(C)c1cc(CCC(=O)OCC(COC(=O)CCc2cc(C(C)(C)C)c(O)c(C(C)(C)C)c2)(COC(=O)CCc2cc(C(C)(C)C)c(O)c(C(C)(C)C)c2)COC(=O)CCc2cc(C(C)(C)C)c(O)c(C(C)(C)C)c2)cc(C(C)(C)C)c1O", "outcome": "inactive"}
    ]},
    {"molecular_target": "Agonist Androgen Response Element (ARE), AR (gene 367) (UniProt P10275)", "sequence (P10275 whole entry, looked up)": "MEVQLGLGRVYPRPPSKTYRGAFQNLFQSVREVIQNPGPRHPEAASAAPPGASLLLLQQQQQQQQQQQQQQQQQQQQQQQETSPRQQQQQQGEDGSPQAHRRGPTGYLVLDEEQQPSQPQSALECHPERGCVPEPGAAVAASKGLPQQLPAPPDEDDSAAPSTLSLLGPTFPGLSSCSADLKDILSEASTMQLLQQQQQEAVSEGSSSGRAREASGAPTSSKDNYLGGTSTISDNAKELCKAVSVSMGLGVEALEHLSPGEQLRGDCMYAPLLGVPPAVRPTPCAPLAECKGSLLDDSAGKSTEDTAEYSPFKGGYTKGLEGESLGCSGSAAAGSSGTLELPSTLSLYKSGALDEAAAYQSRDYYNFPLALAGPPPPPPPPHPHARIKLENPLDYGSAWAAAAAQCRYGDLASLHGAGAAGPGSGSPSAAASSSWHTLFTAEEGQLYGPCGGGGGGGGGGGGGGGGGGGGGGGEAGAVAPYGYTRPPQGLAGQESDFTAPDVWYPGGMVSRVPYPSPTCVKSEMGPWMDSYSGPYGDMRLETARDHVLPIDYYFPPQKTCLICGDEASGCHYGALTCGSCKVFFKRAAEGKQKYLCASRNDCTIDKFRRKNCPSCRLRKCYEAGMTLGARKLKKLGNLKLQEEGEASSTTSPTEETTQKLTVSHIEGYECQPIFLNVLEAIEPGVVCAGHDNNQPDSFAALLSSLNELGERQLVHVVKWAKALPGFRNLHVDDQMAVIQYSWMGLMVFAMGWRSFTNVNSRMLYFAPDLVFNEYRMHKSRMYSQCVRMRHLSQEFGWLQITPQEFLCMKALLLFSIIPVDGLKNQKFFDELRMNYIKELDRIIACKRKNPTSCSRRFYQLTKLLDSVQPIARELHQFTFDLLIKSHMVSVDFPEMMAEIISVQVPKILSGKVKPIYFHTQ", "test": "OT_AR_ARELUC_AG_1440: Odyssey Thera (OT) 24-hour CHO-K1 Luciferase Assay for Agonist Androgen Response Element (ARE) (AID 2283379)", "method_in_brief": "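Luminescence increase above DMSO, read after a 24 h compound treatment of CHO-K1 cells expressing an androgen response element luciferase reporter, gives the single primary endpoint; concentration-response fitting used the positive direction.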", "values": [
      {"compound": "C[C@]12CC[C@H]3C(=CCc4cc(O)ccc43)[C@@H]1CCC2=O", "AC50": "0.284 µM (active)"},
      {"compound": "COCCOCCC[Si](C)(O[Si](C)(C)C)O[Si](C)(C)C", "outcome": "inactive"},
      {"compound": "O=C1C=CC(=O)N1c1ccccc1", "outcome": "inactive"},
      {"compound": "CCCCCCCCCc1ccc(OCCO)cc1", "AC50": "0.238 µM (active)"},
      {"compound": "CCCCCCCCCCCCC[N+](C)(C)Cc1ccccc1", "outcome": "inactive"},
      {"compound": "CCCCCCCCCCCCCC[P+](CCCC)(CCCC)CCCC", "outcome": "inactive"},
      {"compound": "CCN=c1cc2oc3cc(NCC)c(C)cc3c(-c3ccccc3C(=O)OCC)c-2cc1C", "outcome": "inactive"}
    ]},
    {"molecular_target": "Estrogen receptor beta (Homo sapiens) (UniProt Q92731)", "sequence (Q92731 whole entry, looked up, the tested form may be a part)": "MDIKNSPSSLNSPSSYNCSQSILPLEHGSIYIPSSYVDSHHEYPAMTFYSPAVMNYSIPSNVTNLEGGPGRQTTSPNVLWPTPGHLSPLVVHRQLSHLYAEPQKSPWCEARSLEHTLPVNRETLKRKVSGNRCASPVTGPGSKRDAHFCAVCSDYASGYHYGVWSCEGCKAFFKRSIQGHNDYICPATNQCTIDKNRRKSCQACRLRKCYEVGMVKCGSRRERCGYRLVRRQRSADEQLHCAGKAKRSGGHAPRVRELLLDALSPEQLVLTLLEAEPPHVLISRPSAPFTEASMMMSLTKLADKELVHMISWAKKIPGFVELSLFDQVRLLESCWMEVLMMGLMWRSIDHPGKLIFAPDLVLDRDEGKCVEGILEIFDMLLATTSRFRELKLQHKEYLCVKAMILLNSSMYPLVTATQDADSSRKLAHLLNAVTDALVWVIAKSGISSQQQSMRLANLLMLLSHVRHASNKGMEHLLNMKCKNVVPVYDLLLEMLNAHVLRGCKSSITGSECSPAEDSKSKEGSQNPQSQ", "test": "OT_ER_ERbERb_1440: Odyssey Thera (OT) 24-hour HEK293T Protein-Complementation Assay for Estrogen Receptor-beta/-beta Homodimer (AID 2283380);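 note: fluorescence gain from ER beta LBD homodimer complementation read by laser scanning cytometry; scored as signal increase over DMSO baseline for both agonists and antagonists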", "method_in_brief": "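HEK293T cells stably expressing human ER-beta LBD (aa 310-547) PCA homodimer pair, dosed 24 h; formaldehyde-fixed, Draq5-stained. Readout: increase in nuclear (agonist) or nuclear plus cytoplasmic (antagonist) fluorescence intensity versus DMSO, gain-of-signal fitting.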", "values": [
      {"compound": "Cc1ccc(O)c(-n2nc3ccccc3n2)c1", "outcome": "inactive"},
      {"compound": "COCCOCCC[Si](C)(O[Si](C)(C)C)O[Si](C)(C)C", "AC50": "53.3 µM (active)"},
      {"compound": "O=C1C=CC(=O)N1c1ccccc1", "outcome": "inactive"},
      {"compound": "CCCCCCCCCc1ccc(OCCO)cc1", "AC50": "4.63 µM (active)"},
      {"compound": "CCCCCCCC/C=C\\CCCCCCCC(=O)N(C)CC(=O)O", "outcome": "inactive"},
      {"compound": "CCCCCCCCCCCCC[N+](C)(C)Cc1ccccc1", "outcome": "inactive"},
      {"compound": "CCCCCCCCCCCCCC[P+](CCCC)(CCCC)CCCC", "outcome": "inactive"},
      {"compound": "CCN=c1cc2oc3cc(NCC)c(C)cc3c(-c3ccccc3C(=O)OCC)c-2cc1C", "AC50": "76.4 µM (active)"},
      {"compound": "CC(C)(C)c1cc(CCC(=O)OCC(COC(=O)CCc2cc(C(C)(C)C)c(O)c(C(C)(C)C)c2)(COC(=O)CCc2cc(C(C)(C)C)c(O)c(C(C)(C)C)c2)COC(=O)CCc2cc(C(C)(C)C)c(O)c(C(C)(C)C)c2)cc(C(C)(C)C)c1O", "outcome": "inactive"}
    ]},
    {"molecular_target": "Estrogen receptor (Homo sapiens) (UniProt P03372)", "sequence (P03372 whole entry, looked up)": "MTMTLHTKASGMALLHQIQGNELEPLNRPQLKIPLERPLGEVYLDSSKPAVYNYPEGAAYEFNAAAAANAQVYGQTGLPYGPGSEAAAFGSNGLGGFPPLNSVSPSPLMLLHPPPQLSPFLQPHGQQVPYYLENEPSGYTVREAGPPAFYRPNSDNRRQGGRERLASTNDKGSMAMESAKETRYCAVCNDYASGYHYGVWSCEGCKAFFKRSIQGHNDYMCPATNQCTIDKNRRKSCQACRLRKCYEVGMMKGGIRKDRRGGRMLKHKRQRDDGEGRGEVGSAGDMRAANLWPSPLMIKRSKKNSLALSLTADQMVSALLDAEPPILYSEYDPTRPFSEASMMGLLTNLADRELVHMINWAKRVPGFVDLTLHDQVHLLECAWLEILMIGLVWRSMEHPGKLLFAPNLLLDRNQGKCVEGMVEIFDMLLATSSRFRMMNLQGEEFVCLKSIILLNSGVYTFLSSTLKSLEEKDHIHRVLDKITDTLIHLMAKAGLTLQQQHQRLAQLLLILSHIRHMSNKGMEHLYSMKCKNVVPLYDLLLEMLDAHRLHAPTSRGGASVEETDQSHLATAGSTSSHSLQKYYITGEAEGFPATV", "test": "OT_ERa_GFPERaERE_0480: Odyssey Thera (OT) 8-hour HeLa Transcription Induction Assay for Estrogen Receptor (AID 2283381; active = hit-call score of the fitted dose curve at least 0.9, where 1 is the maximum; inactive = score below 0.9)", "method_in_brief": "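GFP-ERE reporter, HeLa, 8 h exposure. Readout: fluorescence microscopy, high-content image analysis. Fit direction positive vs DMSO negative control.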", "values": [
      {"compound": "Cc1ccc(O)c(-n2nc3ccccc3n2)c1", "outcome": "inactive"},
      {"compound": "COCCOCCC[Si](C)(O[Si](C)(C)C)O[Si](C)(C)C", "outcome": "inactive"},
      {"compound": "CCCCCCCCn1sc(Cl)c(Cl)c1=O", "outcome": "inactive"},
      {"compound": "O=C1C=CC(=O)N1c1ccccc1", "outcome": "inactive"},
      {"compound": "CC(=O)CCC(C)C", "outcome": "inactive"},
      {"compound": "CCCCCCCCCc1ccc(OCCO)cc1", "outcome": "inactive"},
      {"compound": "CCC(Cc1c(I)cc(I)c(N)c1I)C(=O)O", "note": "(centres undefined)", "outcome": "inactive"},
      {"compound": "O=C(c1ccccc1)c1ccc(O)cc1O", "AC50": "8.62 µM (active)"},
      {"compound": "CCCCCCCC/C=C\\CCCCCCCC(=O)N(C)CC(=O)O", "outcome": "inactive"},
      {"compound": "CCCCCCCCCCCCC[N+](C)(C)Cc1ccccc1", "outcome": "inactive"},
      {"compound": "CCCCCCCCCCCCCC[P+](CCCC)(CCCC)CCCC", "AC50": "10.4 µM (active)"},
      {"compound": "CCN=c1cc2oc3cc(NCC)c(C)cc3c(-c3ccccc3C(=O)OCC)c-2cc1C", "outcome": "inactive"},
      {"compound": "CC(C)(C)c1cc(CCC(=O)OCC(COC(=O)CCc2cc(C(C)(C)C)c(O)c(C(C)(C)C)c2)(COC(=O)CCc2cc(C(C)(C)C)c(O)c(C(C)(C)C)c2)COC(=O)CCc2cc(C(C)(C)C)c(O)c(C(C)(C)C)c2)cc(C(C)(C)C)c1O", "outcome": "inactive"}
    ]}
  ]
}
